{
  "source": "PubChem BioAssay (Tox21)",
  "note": "Active and inactive are the calls of the source. Calls follow the shape of the dose curve; as a rule, active = well fitted curve in the direction sought with a large enough effect in the repeat runs; inconclusive = weak or mixed curves; inactive = flat fitted curve, though single readings scatter. % is scaled to controls: 0 for no effect and ±100 for the full control effect.",
  "data": [
    {"test": "qHTS assay to test for compound auto fluorescence at 460 nm (blue) in HepG2 cell free culture (AID 720685)", "conditions": "Cell-free culture medium, blue autofluorescence 405/460 nm; series mostly up to 91.3 µM", "source_text": "U.S. Tox21 Program National Center for Advancing Translational Sciences [NCATS] NIH Chemical Genomics Center [NCGC] U.S. Environmental Protection Agency [EPA] National Institutes of Environmental Health Sciences [NIEHS] National Toxicology Program [NTP] U.S. Food and Drug Administration [FDA] Tox21 Assay Overview: Compound auto fluorescence often interferes with screening of the compound library against various biological targets and signaling pathways. Some of these compounds may have fluorophoric properties. Such properties may interfere with the assay outputs resulting in false positives and/or negatives. To decrease such complications and ensure the compound activities are relevant in terms of biological response, the Tox21 10K compound library was screened for auto fluorescence. From the fluorophores used as reporter signals in our screening assays, the auto fluorescence equivalencies of compounds against three fluorophores have been evaluated: Triamterene, Fluorescein and Rose Bengal sodium for blue, green and red fluorescence, respectively. The fluorescence intensities were measured using Excitation/Emission wavelengths at 405/460nm, 485/535nm and 540/590nm for blue, green and red labels, respectively. This assay includes the blue fluorescence data.\nTox21 Assay Protocol Summary: 5 uL of culture medium (MEM containing 10% FBS) per well was dispensed into black wall/clear bottom 1536-well plates using a Multidrop Combi Dispenser (ThermoFisher Scientific, Waltham, MA). After 23 nL compound or DMSO vehicle was transferred into assay plate by a pintool work station (Kalypsys, San Diego, CA), fluorescence intensities in the assay plates were measured by an Envision (PerkinElmer, Shelton, CT) plate reader using three labels for measuring blue, green and red fluorescence at […] 460, 535 and 590nm respectively.", "values": [
      {"smiles": "CC(C)CCCCCCCOC(=O)c1ccc(C(=O)OCCCCCCCC(C)C)c(C(=O)OCCCCCCCC(C)C)c1", "outcome": "inactive"},
      {"smiles": "CCc1ccc2c(c1)C(=O)c1ccccc1C2=O", "outcome": "inactive"},
      {"smiles": "CCOc1ccccc1O", "outcome": "inactive"},
      {"smiles": "CC(CCl)OC(C)CCl", "note": "(stereo not given)", "outcome": "inactive"},
      {"smiles": "Cc1ccc(S(=O)(=O)NC(=O)NC2CCCC2)cc1", "outcome": "inactive"},
      {"smiles": "CC(C)CC(C)(C)C", "outcome": "inactive"},
      {"smiles": "C=CCCC", "outcome": "inactive"},
      {"smiles": "O=S(=O)(O)c1cc(Cl)c(Cl)cc1Cl", "outcome": "inactive"},
      {"smiles": "C[C@@H](O)[C@H]1C(=O)N2C(C(=O)O)=C(S[C@@H]3CN[C@H](CNS(N)(=O)=O)C3)[C@H](C)[C@H]12", "outcome": "inactive"},
      {"smiles": "CCC(C)CCCC(C)(C)O", "note": "(stereo not given)", "outcome": "inactive"},
      {"smiles": "O=C(NC1CCN(CCc2c[nH]c3ccccc23)CC1)c1ccccc1", "outcome": "inactive"},
      {"smiles": "CCOc1ccc2c(c1)C(C)CC(C)(C)N2", "note": "(stereo not given)", "outcome": "inactive"},
      {"smiles": "CCCc1ccc(OC)cc1", "outcome": "inactive"},
      {"smiles": "CC/C=C\\CCO", "outcome": "inactive"},
      {"smiles": "CC(O)CN", "note": "(stereo not given)", "outcome": "inactive"},
      {"smiles": "CCCCCCCCCCCCCCCCCCCl", "fluorescence, % of fluorescent control": "-0.0175% [at 3.72 µM] (inactive)"},
      {"smiles": "O=C(OCCCCCOC(=O)c1ccccc1)c1ccccc1", "outcome": "inactive"},
      {"smiles": "Cc1c(-c2cccnc2)c2ccccc2n1CCCCC(=O)O", "outcome": "inactive"},
      {"smiles": "Cc1c(Cl)cccc1Nc1ccccc1C(=O)O", "outcome": "inactive"},
      {"smiles": "CCCCCCCCCCCCN1CCOCC1", "outcome": "inactive"},
      {"smiles": "COc1cc(C)c(Cc2cnc(N)nc2N)cc1OC", "outcome": "inactive"},
      {"smiles": "O=c1c2ccccc2oc2ccccc12", "outcome": "inactive"},
      {"smiles": "CCCCCCCCCC(C)C=O", "note": "(stereo not given)", "outcome": "inactive"},
      {"smiles": "Nc1ccc(C(=O)Oc2ccccc2)c(O)c1", "outcome": "inactive"},
      {"smiles": "COc1ccc(C(=O)c2ccc(C)cc2)c(O)c1", "outcome": "inactive"},
      {"smiles": "CCCCCCCCCCCCSC#N", "outcome": "inactive"},
      {"smiles": "CC(C)CCCCCOC(=O)CS", "outcome": "inactive"},
      {"smiles": "CC(O)C(C)O", "note": "(stereo not given)", "outcome": "inactive"},
      {"smiles": "O=C(O)c1ccncc1", "outcome": "inactive"},
      {"smiles": "C/C=C1\\[C@H]2C=C(C)C[C@]1(N)c1ccc(=O)[nH]c1C2", "outcome": "inactive"},
      {"smiles": "CCCCCCOC(=O)c1ccccc1", "outcome": "inactive"},
      {"smiles": "Sc1nc(S)nc(S)n1", "outcome": "inactive"},
      {"smiles": "O=C1c2ccccc2C(=O)C1c1ccc2cc(S(=O)(=O)O)cc(S(=O)(=O)O)c2n1", "outcome": "inactive"},
      {"smiles": "O=C1CCCN1CCO", "outcome": "inactive"},
      {"smiles": "CCC(CC)C(=O)O", "outcome": "inactive"},
      {"smiles": "CC1(C)CC(O)CC(C)(C)N1[O]", "outcome": "inactive"},
      {"smiles": "NC(=O)c1cc[n+](CC2=C(C(=O)[O-])N3C(=O)[C@@H](NC(=O)Cc4cccs4)[C@H]3SC2)cc1", "fluorescence, % of fluorescent control": "0.491% [at 18.6 µM] (inactive)"},
      {"smiles": "CCCCOc1ccc(N)cc1", "outcome": "inactive"},
      {"smiles": "CS(C)=O", "outcome": "inactive"},
      {"smiles": "O=C(O)c1ccc(O)c(O)c1", "outcome": "inactive"}
    ]}
  ]
}
